Laboratory results published in PubChem BioAssay AID1076 (NMMLSC, 2008).
Calls of active or inactive are those of the source.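 How the source made its calls: active means cell event count below 40, meaning activity score above 60 where score is 100 minus count; inactive means the rest.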

Test: cytotoxicity in LNCaP prostate cells – cell-based, cell event count, single point, cytotoxicity control for prostate differentiation activator project, confirmation (AID 1076);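 further: counts scatter-gated live cells after medium removal discards detached dead cells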
Details: LNCaP cell loss, flow cytometry event count, 4 d, stronger effect = lower value

SMILES | cell event count (at 100 µM) | cell event count (event count, at 10 µM)
COc1ccc(Cc2noc(-c3ccc(C)cc3)n2)cc1 | 70 (inactive) | 152
CCOC(=O)Cn1nc(-c2ccc(Cl)cc2)cc1N | 70 (inactive) | 22
Cc1oc(-c2ccc(Cl)cc2)nc1CN1CCCC(C(=O)N2CCN(C(=O)c3ccco3)CC2)C1 (configuration not stated) | 19 (inactive) | 120
CCOC(=O)C1CCCN(C(=O)Cn2cccc2C(=O)c2ccccc2)C1 (configuration not stated) | 201 (inactive) | 166
COc1ccc(CCNC(=O)C2CCN(Cc3nc(-c4cccc(Cl)c4)oc3C)CC2)cc1OC | 85 (inactive) | 338
Cc1ccccc1-c1nc(CN2CCC(C(=O)NCC3CCCO3)CC2)c(C)o1 (configuration not stated) | 71 (inactive) | 139
Cc1sc(CO)c(Sc2ccccc2)c1C(=O)O | 324 (inactive) | 240
CCN(CCCNS(=O)(=O)c1ccc2c(c1)oc(=O)n2C)c1cccc(C)c1 | 27 (inactive) | 151
CCOC(=O)N1CCN(C(=O)CN(c2cccc(C(F)(F)F)c2)S(=O)(=O)c2ccccc2)CC1 | 137 (inactive) | 395
COc1ccc(CCNC(=O)C2CCN(Cc3nc(-c4ccccc4F)oc3C)CC2)cc1OC | 524 (inactive) | 478
Cc1ccc2c(c1)-c1c(cnn1CC(=O)Nc1ccccc1N1CCN(C)CC1)CO2 | 73 (inactive) | 142
COc1ccc2c(c1OC)C(=O)N(C(C)C(=O)O)C2=O (configuration not stated) | 56 (inactive) | 53.5
Cc1ccccc1-c1nc(CN2CCC(C(=O)NCCC3=CCCCC3)CC2)c(C)o1 | 11 (inactive) | 93.5
CN(CC(O)COc1ccc(OCC(O)CN(C)C2CCCCC2)cc1)C1CCCCC1 (configuration not stated) | 249 (inactive) | 118
CCOC(=O)c1ccccc1NC(=O)Cn1c(-c2nonc2N)nc2ccccc21 | 72 (inactive) | 122
COc1ccc2nc3oc(C(=O)NCc4cccs4)cc3cc2c1 | 307 (inactive) | 304
COc1ccc(-c2nc(CN3CCC(C(=O)N4CCc5ccccc54)CC3)c(C)o2)cc1OC | 16 (inactive) | 298
Nc1cccc2cnccc12 | 241 (inactive) | 168
COc1ccccc1N1CCN(C(=O)CCn2c(=O)[nH]c3ccsc3c2=O)CC1 | 206 (inactive) | 224
CCc1nn(C(C)C(=O)N2CCc3ccccc3C2)c(=O)c2cc3occc3n12 (configuration not stated) | 91 (inactive) | 123
Cc1ccc(OCC(O)Cn2c(=N)n(CCN3CCCCC3)c3ccccc32)cc1 (configuration not stated) | 13 (inactive) | 96
Cc1ccccc1-c1nc(CN2CCCC(C(=O)NCc3cccnc3)C2)c(C)o1 (configuration not stated) | 124 (inactive) | 135
Cc1ccc2[nH]c(=O)c3cc(C(=O)N(C)Cc4ccco4)sc3c2c1 | 72 (inactive) | 456
CCn1c(=O)cc(SCC(=O)N2CCN(C3CCCCC3)CC2)c2ccccc21 | 6 (inactive) | 402
COc1ccc2cc3c(N)nn(C(=O)Cc4ccccc4OC)c3nc2c1 | 20 (inactive) | 287
Cc1cc(NC(=O)CSc2nnc(C3CC3)n2C)no1 | 198 (inactive) | 100
